# Laboratory results published in the supplement of paper PMC3334620.
# Whole data set: some 33,000 sequences, median “E-score (-0.5 to 0.5)” near -0.035, cut for the highest 2% near 0.34. Shown is part of a subset that was picked to be rich in the highest values.
# Molecular target: T1, Mot3 (UniProt P54785)
# T1 sequence: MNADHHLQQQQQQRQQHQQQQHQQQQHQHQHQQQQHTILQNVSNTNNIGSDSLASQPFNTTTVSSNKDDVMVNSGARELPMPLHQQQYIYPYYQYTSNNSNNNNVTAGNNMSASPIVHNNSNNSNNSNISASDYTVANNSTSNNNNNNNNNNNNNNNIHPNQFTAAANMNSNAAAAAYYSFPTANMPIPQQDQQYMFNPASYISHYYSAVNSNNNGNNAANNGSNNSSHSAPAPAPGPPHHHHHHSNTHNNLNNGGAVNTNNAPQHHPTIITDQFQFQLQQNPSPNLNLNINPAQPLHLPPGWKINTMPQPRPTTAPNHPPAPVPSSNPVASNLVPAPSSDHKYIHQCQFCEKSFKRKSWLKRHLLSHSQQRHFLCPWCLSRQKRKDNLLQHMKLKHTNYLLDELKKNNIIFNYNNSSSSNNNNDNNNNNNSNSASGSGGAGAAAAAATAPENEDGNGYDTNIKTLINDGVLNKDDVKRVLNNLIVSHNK
# Experiment: PBM E-score (8-mer binding enrichment) (E-score (-0.5 to 0.5)); higher = stronger / more preferred TF binding
# Settings: protein concentration: 200 nM; construct: GST-full length
# Experimental: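 Universal 'all 10-mer' protein binding microarrays (Agilent AMADID 015681) probed with GST-tagged S. cerevisiae TFs (full-length or DBD) made by in vitro transcription/translation (PURExpress), about 100-200 nM. Bound TF was detected with fluorescent anti-GST. Each ungapped 8-mer (which stands for itself and its reverse complement) is scored by the PBM enrichment score (E-score), a modified Wilcoxon-Mann-Whitney statistic from -0.5 to +0.5, computed with the Universal PBM Analysis Suite. Scale: above 0.35 generally sequence-specific binding.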
row,Sequence,PBM E-score
1,AATACATG,0.413
2,GGCCTCAA,0.00845
3,AAGGTGTG,-0.0849
4,AGAGGCAT,-0.0714
5,TATTTAGA,0.184
6,ACATGTTC,0.295
7,CAACACGA,0.363
8,AATCAAGC,-0.177
9,GGCACGCC,0.237
10,GGAGAAAC,-0.149
11,GCTGTATA,0.145
12,AGGCAAAT,0.479
13,CGGTACCG,-0.156
14,GTTACACA,0.357
15,CGTAGGTA,0.285
16,AAGGCTGC,-0.00639
17,ATTACGTC,0.269
18,GAGAAATC,-0.077
19,CACAGGCG,0.277
20,ATTACGTA,0.354
21,ATTTAGGC,0.339
22,ACAGCCGT,-0.24
23,ATCAACTG,-0.0772
24,GATGGAAC,-0.0944
25,ACAGGTGA,0.0111

row,Sequence,PBM E-score
1,TACACAAA,0.369
2,CATCGAAG,-0.163
3,CCAGGCGA,-0.155
4,AGTGATAG,0.0766
5,ATCTTGGG,-0.157
6,CCGGTCAG,-0.335
7,TAGGTACA,0.36
8,TGGTACCA,-0.0506
9,CACATACA,0.239
10,CTACCTAC,0.188
11,GAAATGTA,0.0874
12,AATTACCC,-0.0825
13,CATTCAGC,-0.12
14,CGCAGGTC,0.0458
15,AGTGTTTA,0.126
16,ATGCGTAA,0.32
17,AATTACAA,0.362
18,GGTGTATA,0.0111
19,CACGGTCA,0.212
20,CTTACATA,0.319
21,AGTTCTCG,-0.137
22,CTAAGGCC,-0.0134
23,CTCCGTTC,-0.0461
24,CTAGCAGC,-0.257
25,CGCACGCA,-0.03

row,Sequence,PBM E-score
1,CGGCCGGA,-0.264
2,AGTGTGTA,0.247
3,CCATGTAG,0.346
4,CATCAACG,0.00915
5,ATCTTCAT,-0.0494
6,GATACACA,0.14
7,AACATGAG,0.277
8,CGCTAAAG,-0.0919
9,AGAGGTTA,0.0342
10,AAACAGCT,-0.268
11,ACACGATA,0.345
12,ACGCTTCC,-0.0948
13,ACACGTGG,0.236
14,CGATTACA,0.357
15,CCAGTATA,-0.178
16,GGGTACCC,-0.304
17,GCTAGGCA,0.446
18,CGCACCGA,-0.27
19,GACATGAC,0.175
20,GCCGTTAC,-0.13
21,AACTTAAA,0.212
22,GGGAAATA,0.0874
23,CACAACAG,0.181
24,AGGTAACA,0.357
25,CGAAGGTA,0.366

row,Sequence,PBM E-score
1,GAGGTAAC,-0.0204
2,GTGAGGAA,-0.106
3,GAACTCGC,-0.0603
4,ATACAGGC,0.333
5,GCTTCCTA,0.106
6,GCCACAGA,-0.0635
7,CCCGTTGA,-0.205
8,GCGTGTCA,0.305
9,GAGAGGCA,0.239
10,ACTTACAT,0.311
11,ATTACAAT,0.299
12,GTAATCCA,0.225
13,GGGCGTGA,-0.066
14,ATTACCTA,0.332
15,ATGGAGGA,0.0248
16,GGGCATAC,-0.186
17,GTTAGGTA,0.26
18,ACCATGTG,0.0765
19,TCTACTAA,0.0381
20,GTAGGTGA,0.0361
21,CCGGGGTC,-0.135
22,GTGTAGTA,0.292
23,GAGGTACA,0.192
24,AGTACACG,0.357
25,CCGAACAC,-0.0162

row,Sequence,PBM E-score
1,CCTGACCG,-0.159
2,CTAGGAAG,-0.108
3,CTACCAGA,0.0177
4,AGTTCCGG,-0.359
5,AGGAAAAC,0.416
6,ATAGCGCA,-0.0413
7,CTGTCTCA,-0.258
8,TCTGTAAA,0.231
9,AGGGGTGG,-0.248
10,CTGTAACA,0.182
11,GAAGCTTC,-0.191
12,AGCCTTAA,0.158
13,AGCAGGCG,0.148
14,AAACTTCC,-0.145
15,CCTTAAGG,0.345
16,TACCTAGA,0.252
17,CCTCTTCA,-0.171
18,AACATGTA,0.42
19,CCGTGTAC,0.34
20,GTCGTGGA,-0.26
21,AGGGTCCG,-0.269
22,AAATGCGG,-0.0946
23,ACGGAACT,-0.186
24,AGGTAATC,0.344
25,CACACTCC,-0.178

row,Sequence,PBM E-score
1,GATTACAA,0.359
2,AGCAGTCA,0.0249
3,CGACTTAC,-0.127
4,ATTGTGTG,0.0589
5,CTTATGTA,0.342
6,GGGAACTA,-0.0385
7,CCAAGGCC,-0.14
8,ACGCGGAG,0.105
9,ACAGGCGA,0.0648
10,ACATGTCG,0.246
11,GACTCCTA,-0.00028
12,CTTGGCAC,-0.0521
13,GAACATGC,0.202
14,AGGCAATG,0.476
15,ATATACGA,0.14
16,AGCAGGCC,-0.0206
17,CGTAAAAA,0.258
18,ACAAAGGG,-0.0152
19,GACACGGA,0.22
20,CACAGCTC,0.0935
21,CACGCTTC,0.146
22,CAGGTCGA,0.148
23,CCATGTAA,0.411
24,CCACAACA,-0.0484
25,ATAGGCAT,0.412

row,Sequence,PBM E-score
1,ACTAGGCA,0.425
2,CGAGCCAG,-0.0469
3,ATCGAACA,-0.0411
4,GCGGGTCA,0.0734
5,ACATGTAA,0.437
6,CTGTATTC,0.185
7,GCCTGTAA,0.391
8,ACACAGGA,0.295
9,ATGTTTAG,0.279
10,CTCCCTTA,-0.018
11,CGTCGCAC,-0.243
12,AGGAACAA,0.401
13,AATTTCCT,0.364
14,ACCTAAGC,0.0128
15,CGTGTAAC,0.351
16,ACACGGGA,0.29
17,GGGTAAGA,-0.146
18,ACAACATG,0.359
19,ATCAACGC,0.194
20,ACTTGTTC,0.162
21,AGGCACCT,0.491
22,GTTAGGCA,0.454
